The subject of experiment [1] is Wnt5a (protein binding on small-molecule microarray). Nature of the experiment: Wnt5a binders on small-molecule microarray, primary screen, biophysical, 635/667 nm fluorescence (AID 1142).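 Further: fluorescence read at 667 nm with signal to noise per printed feature.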 The conditions noted are these: 635 nm fluorescence, higher = more signal.
Experiment [2] in a line: cell viability in Huh7 cells, primary screen, cytotoxicity control for HCV replication inhibitor project, CellTiter-Glo luminescence, basal, 48 h (AID 1143).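 Further: Huh7 hepatoma cells carrying a hepatitis C replication reporter with no stimulus; test concentration not given here.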 The conditions noted are these: Huh7 HCV replicon, higher = more signal, called active from +8 up or from −8 down. On the technique in general: ATP-based viability assays read luminescence as a measure of living cells.

Experiment [3] in a line: P. aeruginosa biofilm formation inhibitors, primary screen, PAO1 strain, BacTiter-Glo luminescence, LB-PBS (AID 1144). The conditions noted are these: 12 h, higher = more signal.
Experiment [4] is described as follows: CREB reporter modulators without forskolin, primary screen, cell-based, PC12, CRE-LacZ reporter, unstimulated (AID 1145). The conditions noted are these: no forskolin, luminescence, 4.5 h, higher = more signal, called active from +8 up or from −8 down.
Experiment [5] in a line: CREB reporter modulators under forskolin, primary screen, cell-based, PC12, CRE-LacZ reporter, forskolin-stimulated (AID 1146).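 Further: PC12 cells with 6xCRE LacZ reporter stimulated by forskolin 10 µM; beta-galactosidase reporter signal reflecting CREB driven transcription.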 The conditions noted are these: luminescence, 4.5 h, higher = more signal, called active from +8 up or from −8 down.
Experiment [6] concerns the target Streptavidin (Streptomyces avidinii) (UniProt P22629). As to the kind of experiment: streptavidin binders on small-molecule microarray, primary screen, artefact control for SMM compound annotation, biophysical, 635/667 nm fluorescence (AID 1147).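 Further: signal reflects streptavidin binding to arrayed compounds as a control protein.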 The conditions noted are these: streptavidin binding, higher = more signal.
Experiment [7] is described as follows: small-molecule binders of probe aInhba, primary screen, biochemical, small-molecule microarray, 635/667 nm fluorescence (AID 1148).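 Further: score merges 667nm spot fluorescence with signal-to-noise for antibody binding to printed compounds.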 The conditions noted are these: higher = more signal.
Experiment [8] addresses Torsin-1A (Homo sapiens) (UniProt O14656). Nature of the experiment: torsin A binders from cell lysate, primary screen, small-molecule microarray, wild-type, 635/667 nm (AID 1149). The conditions noted are these: COS7 hTOR1A-WT lysate, 635 nm fluorescence, higher = more signal.
Experiment [9] shares this target. As to the kind of experiment: small-molecule binders of mutant TOR1A in lysate, primary screen, cell lysate, small-molecule microarray, COS7 lysate, 635/667 nm fluorescence (AID 1150).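 Further: score pools 667 nm emission and signal to noise measuring lysate protein binding.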 The conditions noted are these: COS7 hTOR1A mutant lysate, 635 nm fluorescence, higher = more signal.
Experiment [10] relates to Sonic hedgehog protein (Shh). Nature of the experiment: small-molecule binders of Shh protein, primary screen, biochemical, small-molecule microarray, 635/667 nm fluorescence (AID 1151).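 Further: Shh protein binding to compounds spotted on small-molecule microarray slides; score combines spot fluorescence intensity with signal-to-noise across triplicate slides.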 The conditions noted are these: small-molecule microarray binding, 635 nm fluorescence; higher = more signal.
A short description of experiment [11]: E. coli DRC41 culture turbidity changes, primary screen, E. coli filamentation inducer project, strain DRC41, OD650, 48 h (AID 1152).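 Further: E. coli MC1000 strain DRC41 lacking acrAB efflux pump and sulA.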 The conditions noted are these: E. coli DRC41 (acrAB sulA), higher = more signal, called active from +8 up or from −8 down.
Experiment [12] in a line: small-molecule binders of probe aLefty1, primary screen, biochemical, small-molecule microarray, 635/667 nm fluorescence (AID 1153).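 Further: score merges spot fluorescence with signal-to-noise ratio from the scanned slide images.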 The conditions noted are these: higher = more signal.
The nature of experiment [13]: PSAC antagonists in infected red cells, primary screen, cell-based, P. falciparum Indochina, OD700, 1 h (AID 1154). The conditions noted are these: P. falciparum Indochina infected RBC osmotic lysis, higher = more signal, called active from +8 up or from −8 down.
Experiment [14] is described as follows: PSAC antagonists in infected red cells, primary screen, cell-based, P. falciparum Indochina, OD700, 2 h (AID 1155).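 Further: lysis reports solute entry through the parasite surface anion channel PSAC; channel blockers reduce lysis of infected cells.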 The conditions noted are these: P. falciparum Indochina infected erythrocytes, osmotic lysis OD700; higher = more signal, called active from +8 up or from −8 down.
Experiment [15] can be described thus: osmotic lysis modulators in infected erythrocytes, primary screen, PSAC antagonist project, cell-based, P. falciparum Indochina, OD700, 3 h (AID 1156). The conditions noted are these: higher = more signal, called active from +8 up or from −8 down.
Experiment [16] is described as follows: PSAC antagonists in infected red cells, primary screen, cell-based, P. falciparum Indochina, OD700, 18 h (AID 1157). The conditions noted are these: P. falciparum Indochina infected erythrocytes, osmotic lysis OD700, 18 h; higher = more signal, called active from +8 up or from −8 down.
A short description of experiment [17]: modulators of S6 phosphorylation in cells, primary screen, cell-based, A549, cytoblot, luminescence, serum-stimulated (AID 1158).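 Further: serum-stimulated A549 lung adenocarcinoma cells; signal is phosphorylated S6 detected by cytoblot immunostaining with HRP secondary.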 The conditions noted are these: A549 phospho-S6 cytoblot, 5 h, higher = more signal.
Experiment [18] deals with NADPH oxidase 2 (Homo sapiens) (UniProt P04839). Nature of the experiment: NOX2-dependent H2O2 signal modulators, primary screen, NOX inhibitor project, cell-based, HEK293-NOX2, PMA-stimulated, Amplex Red fluorescence (AID 1159). Further: test concentration not given here. The conditions noted are these: 45 min, higher = more signal, called active from +8 up or from −8 down.
Sequence of NADPH oxidase 2 (Homo sapiens) (P04839 whole entry, looked up): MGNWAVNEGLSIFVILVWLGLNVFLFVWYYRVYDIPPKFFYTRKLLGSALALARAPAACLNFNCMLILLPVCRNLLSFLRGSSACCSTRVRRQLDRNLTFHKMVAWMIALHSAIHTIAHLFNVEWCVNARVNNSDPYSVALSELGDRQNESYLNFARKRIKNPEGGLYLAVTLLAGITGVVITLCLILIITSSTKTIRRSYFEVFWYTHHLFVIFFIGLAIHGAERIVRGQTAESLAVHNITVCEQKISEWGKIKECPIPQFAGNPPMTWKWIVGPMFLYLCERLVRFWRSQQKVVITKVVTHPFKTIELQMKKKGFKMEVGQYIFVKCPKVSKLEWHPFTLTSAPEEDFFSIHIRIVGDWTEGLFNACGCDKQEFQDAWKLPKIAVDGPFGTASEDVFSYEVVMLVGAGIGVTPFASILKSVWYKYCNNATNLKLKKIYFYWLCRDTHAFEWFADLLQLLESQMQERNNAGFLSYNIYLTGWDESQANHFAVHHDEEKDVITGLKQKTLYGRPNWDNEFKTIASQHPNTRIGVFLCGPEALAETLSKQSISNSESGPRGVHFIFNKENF
Experiment [19] deals with NADPH oxidase 4 (Homo sapiens) (UniProt Q9NPH5). Nature of the experiment: NOX4-dependent H2O2 signal modulators, primary screen, NOX inhibitor project, cell-based, HEK293-NOX4, tetracycline-induced, Amplex Red fluorescence (AID 1160). The conditions noted are these: 45 min, higher = more signal, called active from +8 up or from −8 down.
Sequence of NADPH oxidase 4 (Homo sapiens) (Q9NPH5 whole entry, looked up): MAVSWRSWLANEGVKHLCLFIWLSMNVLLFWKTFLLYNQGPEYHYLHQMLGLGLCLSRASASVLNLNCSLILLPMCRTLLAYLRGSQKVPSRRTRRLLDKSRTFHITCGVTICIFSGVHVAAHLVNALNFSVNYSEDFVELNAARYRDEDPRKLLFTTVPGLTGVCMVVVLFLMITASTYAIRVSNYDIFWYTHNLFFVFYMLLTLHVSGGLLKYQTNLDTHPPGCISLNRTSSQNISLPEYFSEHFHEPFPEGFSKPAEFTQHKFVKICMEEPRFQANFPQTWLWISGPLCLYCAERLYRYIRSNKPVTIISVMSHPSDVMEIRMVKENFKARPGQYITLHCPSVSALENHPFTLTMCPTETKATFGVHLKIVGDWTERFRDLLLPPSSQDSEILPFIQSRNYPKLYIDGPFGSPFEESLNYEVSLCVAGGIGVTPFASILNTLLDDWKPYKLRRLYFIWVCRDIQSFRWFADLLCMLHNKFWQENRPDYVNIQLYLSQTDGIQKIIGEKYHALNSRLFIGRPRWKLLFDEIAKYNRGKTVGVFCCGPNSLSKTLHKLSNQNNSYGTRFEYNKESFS
Experiment [20] concerns the target NADPH oxidase 5 (Homo sapiens) (UniProt Q96PH1). As to the kind of experiment: NOX5-dependent H2O2 signal modulators, primary screen, NOX inhibitor project, cell-based, HEK293-NOX5, Amplex Red fluorescence (AID 1161). The conditions noted are these: HEK293-NOX5, ionomycin, 45 min, higher = more signal.

Here are results for eight compounds from PubChem BioAssay.

The source made the active and inactive calls. Unless noted, how the calls were made is not given here.

Sequence of NADPH oxidase 5 (Homo sapiens) (Q96PH1 whole entry, looked up): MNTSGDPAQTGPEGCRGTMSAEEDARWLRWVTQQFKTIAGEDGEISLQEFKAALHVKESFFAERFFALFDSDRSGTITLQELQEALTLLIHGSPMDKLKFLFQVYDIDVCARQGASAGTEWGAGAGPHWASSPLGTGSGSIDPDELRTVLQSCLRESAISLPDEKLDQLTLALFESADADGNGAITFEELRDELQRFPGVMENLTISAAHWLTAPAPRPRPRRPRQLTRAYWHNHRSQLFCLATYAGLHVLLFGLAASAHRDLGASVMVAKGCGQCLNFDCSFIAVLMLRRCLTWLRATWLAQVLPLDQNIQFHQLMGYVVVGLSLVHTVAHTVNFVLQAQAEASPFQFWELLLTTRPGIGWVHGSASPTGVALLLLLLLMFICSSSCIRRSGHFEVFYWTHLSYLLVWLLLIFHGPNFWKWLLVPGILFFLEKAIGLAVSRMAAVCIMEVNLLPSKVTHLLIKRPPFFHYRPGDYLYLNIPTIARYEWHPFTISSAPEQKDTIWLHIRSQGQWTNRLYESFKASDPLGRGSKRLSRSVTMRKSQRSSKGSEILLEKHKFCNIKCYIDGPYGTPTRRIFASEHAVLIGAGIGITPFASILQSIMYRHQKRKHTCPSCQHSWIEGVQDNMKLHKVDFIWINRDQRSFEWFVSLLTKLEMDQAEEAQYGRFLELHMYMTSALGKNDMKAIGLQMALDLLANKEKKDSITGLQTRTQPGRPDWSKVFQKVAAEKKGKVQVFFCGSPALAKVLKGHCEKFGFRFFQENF
Sequence of Streptavidin (Streptomyces avidinii) (P22629 whole entry, looked up): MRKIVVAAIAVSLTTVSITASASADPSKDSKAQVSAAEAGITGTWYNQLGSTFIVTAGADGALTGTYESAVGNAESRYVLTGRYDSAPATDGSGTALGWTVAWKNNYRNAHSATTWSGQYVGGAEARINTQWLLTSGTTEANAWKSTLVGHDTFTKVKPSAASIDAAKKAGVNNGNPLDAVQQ
Sequence of Torsin-1A (Homo sapiens) (O14656 whole entry, looked up): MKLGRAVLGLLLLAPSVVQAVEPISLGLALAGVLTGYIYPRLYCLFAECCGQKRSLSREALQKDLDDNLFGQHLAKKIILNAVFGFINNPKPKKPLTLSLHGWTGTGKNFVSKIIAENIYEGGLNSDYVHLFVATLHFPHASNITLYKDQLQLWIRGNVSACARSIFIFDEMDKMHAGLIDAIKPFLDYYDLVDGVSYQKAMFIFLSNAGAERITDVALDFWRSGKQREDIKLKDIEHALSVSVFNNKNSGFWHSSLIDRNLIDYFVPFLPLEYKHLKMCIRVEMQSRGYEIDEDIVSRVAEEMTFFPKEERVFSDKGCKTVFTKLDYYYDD

For `O=C1[C@H]2[C@H]3[C@H](O)[C@H](O)CC(=NOC[C@@H](O)COCc4ccco4)[C@@H]3CC[C@H]2C(=O)N1c1ccc(F)cc1F`, the composite z-score in experiment [1] is 0.0016; in [6], -0.195; in experiment [7], -0.231; in experiment [8], 1.13; in experiment [9], 0.516; in experiment [10], 0.749. The composite z-score in experiment [12] was -0.639. The z-score in experiment [2] was -1.7 (inactive); in experiment [3], 1.85 (inactive); in experiment [4] it was -0.475 (inactive); in experiment [5], -0.0097 (inactive); in [11], -0.0233 (inactive); in [13], 2.3 (inactive). The z-score in experiment [14] is 0.537 (inactive); in [15] it was 1.67 (inactive); in experiment [16], 0.405 (inactive); in [17], -0.51; in [18], -1.37 (inactive); in experiment [19], 0.523 (inactive). This compound also displayed a z-score in experiment [20] of -0.579.
Consider `C[C@@H]1CCC2C(=O)N(Cc3ccccc3)C[C@@H](O)CN2[C@H]1c1ccc(Br)cc1` (stereo not given in full), for which the composite z-score is -0.412 in [1]; 0.398 in experiment [6]; -0.0719 in experiment [7]; 0.866 in experiment [8]; 1.42 in [9]; 0.228 in experiment [10]. In experiment [12], this compound yielded a composite z-score of -0.0573. Moreover, the z-score is -2.02 (inactive) in experiment [2]; -1.54 (inactive) in experiment [3]; 2.28 (inactive) in [4]; -0.284 (inactive) in experiment [5]; -0.732 (inactive) in experiment [11]; 0.167 (inactive) in experiment [13]. Moreover, the z-score in experiment [14] was -0.875 (inactive); in [15], -0.75 (inactive); in experiment [16], -0.567 (inactive); in experiment [17] it was 0.805; in experiment [18], 0.615 (inactive); in experiment [19], -0.146 (inactive). The same compound gave a z-score in experiment [20] of -0.836.
As to `CO[C@H]1O[C@H](CO)[C@@H](OC(=O)Nc2ccc3c(c2)OCO3)[C@H](OC(=O)Nc2ccccc2-c2ccccc2)[C@@H]1OC(=O)Nc1ccccc1-c1ccccc1`, the composite z-score was determined as 0.492 in [1]; 1.08 in experiment [6]; 0.124 in experiment [7]; 0.957 in experiment [8]; 1.17 in experiment [9]; 0.672 in [10]. This compound also yielded a composite z-score in experiment [12] of 0.298. Also, the z-score in experiment [2] was -3.03 (inactive); in [3] it was -0.176 (inactive); in experiment [4], 0.54 (inactive); in [5] it was -0.528 (inactive); in [11], 0.181 (inactive); in experiment [13], 2.44 (inactive). In addition, the z-score in [14] is 1.7 (inactive); in experiment [15], 0.433 (inactive); in experiment [16], 1.14 (inactive); in experiment [17], -0.0879; in experiment [18], 2.75 (inactive); in experiment [19] it was -0.0563 (inactive). For the same compound, the z-score in experiment [20] was -0.303.
Regarding `O=C1O[C@@H](c2ccccc2)[C@@H](c2ccccc2)N2[C@@H](c3ccccc3OCCO)[C@]3(C(=O)Nc4ccc(C#CCCO)cc43)[C@@H](C(=O)O)[C@H]12`, the composite z-score in experiment [1] amounted to 0.44; in experiment [6], 0.618; in [7] it was 1.43; in experiment [8], 0.536; in experiment [9] it was 0.925; in [10], 0.517. Further, the composite z-score in experiment [12] was 1.66. Also, the z-score is -5.04 (inactive) in experiment [2]; -0.923 (inactive) in [3]; -0.465 (inactive) in experiment [4]; 1.6 (inactive) in experiment [5]; 0.0825 (inactive) in [11]; 1.32 (inactive) in experiment [13]. For the same compound, the z-score in [14] was -2.1 (inactive); in experiment [15], 0.152 (inactive); in experiment [16] it was -2.06 (inactive); in experiment [17], 1.47; in experiment [18] it was 0.559 (inactive); in [19] it was -0.438 (inactive). Further, in [20], the z-score was -0.847.
Consider `O=C1[C@H]2[C@H]3[C@H](O)[C@H](O)CC(=NO[C@@H]4O[C@H](CO)[C@@H](O)[C@H](O)[C@H]4O)[C@@H]3CC[C@H]2C(=O)N1Cc1ccc2c(c1)OCO2`, for which the composite z-score in [1] is 0.163; in [6], 0.335; in [7], -0.0506; in experiment [8] it was 0.35; in experiment [9], 0.254; in experiment [10] it was 0.666. For the same compound, in [12], the composite z-score is -0.0016. The z-score is 0.548 (inactive) in [2]; 0.572 (inactive) in [3]; 0.245 (inactive) in [4]; 0.366 (inactive) in [5]; -0.161 (inactive) in experiment [11]; 5.54 (inactive) in experiment [13]. The z-score in experiment [14] was 0.373 (inactive); in experiment [15], 1.3 (inactive); in experiment [16] it was 0.404 (inactive); in experiment [17] it was 0.117; in experiment [18] it was -0.486 (inactive); in experiment [19] it was 0.295 (inactive). In addition, the z-score in [20] was -0.163.
In the case of `COC(=O)CC=C[C@H](C)[C@H](CO)NS(=O)(=O)c1ccc(C)cc1`, the composite z-score in [1] is 0.378; in experiment [6] it was 0.293; in [7] it was -0.122; in experiment [8] it was 0.375; in experiment [9], 0.0191; in experiment [10] it was 0.82. The compound also returned a composite z-score in experiment [12] of -0.221. Further, the z-score in [2] was -1.27 (inactive); in experiment [3] it was -0.0262 (inactive); in [4], -0.434 (inactive); in experiment [5], -0.692 (inactive); in experiment [11] it was -1.48 (inactive); in experiment [13], 0.251 (inactive). Further, the z-score in experiment [14] is -0.085 (inactive); in experiment [15], -0.206 (inactive); in [16] it was -0.119 (inactive); in [17], -0.497; in experiment [18] it was 1.48 (inactive); in experiment [19] it was 0.227 (inactive). Moreover, in experiment [20], the z-score was -0.484.
Consider `O=C(CS)NCCCCCNC(=O)[C@H]1C[C@H]2C(=O)N3CCC[C@H]3C(=O)N2[C@H]1c1cccc(OCCO)c1`, for which the composite z-score in experiment [1] was 0.76; in experiment [6] it was 0.0654; in experiment [7] it was -0.016; in experiment [8], 0.581; in experiment [9] it was 0.751; in experiment [10], 1.99. This compound showed a composite z-score in [12] of 0.315. Moreover, the z-score in experiment [2] is 0.0319 (inactive); in experiment [3], 0.162 (inactive); in [4], -0.126 (inactive); in experiment [5], 0.899 (inactive); in [11], -0.0612 (inactive); in experiment [13], 3.12 (inactive). The z-score is 0.55 (inactive) in experiment [14]; -2.35 (inactive) in [15]; 0.35 (inactive) in experiment [16]; 0.345 in experiment [17]; 1.45 (inactive) in [18]; 0.557 (inactive) in experiment [19]. This compound also displayed a z-score in experiment [20] of 0.557.
With `CCCCC(=C=CC[C@H](O)c1ccccc1OCCO)C[C@H](O)COCc1ccccc1`, the composite z-score is -0.0702 in experiment [1]; 0.395 in experiment [6]; -0.0523 in experiment [7]; 1.08 in experiment [8]; 0.259 in experiment [9]; 0.0668 in experiment [10]. In [12], the composite z-score was -0.0544. Besides, the z-score was -1.41 (inactive) in experiment [2]; 1.44 (inactive) in experiment [3]; 3.27 (inactive) in experiment [4]; 0.571 (inactive) in [5]; -0.16 (inactive) in experiment [11]; 12 (active) in [13]. Besides, the z-score in experiment [14] is 1.72 (inactive); in [15], 0.725 (inactive); in experiment [16] it was 0.921 (inactive); in experiment [17] it was -0.424; in experiment [18], -1.02 (inactive); in experiment [19], -1.37 (inactive). In addition, in [20], the z-score is -2.05.
